Autofluor counter = counter-screen for toxin protease inhibitors: compound fluorescence. compound autofluorescence counterscreen, microsphere flow cytometry; stronger effect = higher value. fluorescence intensity (concentration not given with the values). hit rate 3.1% among 360,000. AID 624483; in the data active = fluorescence intensity above about 16000; inconclusive = no clear call, values can overlap the other calls
Anthrax LF prot = inhibitors of Bacillus anthracis lethal factor protease; P15917; multiplex microsphere protease cleavage assay, LF; inhibition, % at 10 µM; hit rate 0.12% among 360,000; also: plate controls were buffer without enzyme for full effect and enzyme alone for no effect
BoNT F protease = BoNT F light chain protease inhibition | Multiplex microsphere protease cleavage assay, flow cytometry | inhibition, % at 10 µM | hit rate 0.22% among 360,000; in the data active = inhibition above about 35%, passing the limit was not always enough; inconclusive = no clear call, values can overlap the other calls; also: plate controls were buffer without enzyme for full effect and enzyme alone for no effect
MazF activator = MazEF (E. coli) toxin RNase activation | P0AE70 | activation, % at 20 µM | FAM/BHQ RNA-DNA oligo cleavage fluorescence, 5 h | hit rate 0.32% among 350,000 | AID 504720; in the data active = activation above about 50%
SSB-PriA inh = blocks PriA binding to SSB C-terminal tail | AlphaScreen SSBct-PriA binding, biotinylated peptide | inhibition, % at 33 µM | hit rate 0.6% among 430,000; in the data active = inhibition mostly above about 37%, no sharp cut-off; inactive = mostly below about 20%;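 also: plate controls were negative control peptide for no effect and reference peptide for full effect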
BoNT-A LC inh2 = inhibitors of Botulinum neurotoxin A light chain protease | multiplex microsphere protease substrate cleavage, flow cytometry | inhibition, % at 10 µM | hit rate 0.17% among 360,000; also: plate controls were buffer without enzyme for full effect and enzyme alone for no effect
* marks the source's active call; other numbers are inactive results; i = inactive; ? = inconclusive; · = no result given; ! = repeats disagree. This is a sample that favours compounds with a hit; in the whole collection about 3.3% have one here. Rule as the data show it, unless noted: active = inhibition above about 30%; inconclusive = no clear call, values can overlap the other calls; inactive = below that.

SMILES | Autofluor counter | Anthrax LF prot | BoNT F protease | MazF activator | SSB-PriA inh | BoNT-A LC inh2
O=C(/C=C/c1ccccc1)Nc1nc(-c2ccccn2)cs1 | · | · | · | · | 15 | ·
CCOC(=O)C(C)Sc1ncnc2c1oc1ccccc12 (configuration not stated) | · | · | · | · | -27 | ·
O=[N+]([O-])CC(c1ccccc1)c1c[nH]c2ccccc12 (configuration not stated) | 3244 | 0 | ? | 0 | 2 | 2
C[C@H](Oc1ccccc1)C(=O)NCCS(=O)(=O)N1CCN(c2ccccc2)CC1 | · | · | · | · | -11 | ·
C=CCOC(=O)c1sc(NC(=O)c2ccco2)nc1C | 19408* | 0 | 3 | -13 | -13 | 3
O=C(Cn1cnc2ccccc2c1=O)NCCn1nc(-c2cccs2)n(C2CC2)c1=O | · | · | · | · | -10 | ·
Cc1ccccc1Cn1nnc2c1C(=O)c1ccccc1C2=O | ? | 1 | -5 | 12 | -8 | 0
Cc1cc2cc(CNC(=O)CCCc3ccccc3)ccc2n1C | · | · | · | · | 10 | ·
Cc1cc(C)c[n+](CC(N)=O)c1 | · | · | · | · | -16 | ·
Cn1cccc1/C=N/NC(=O)Cc1cccs1 | 3872 | 43* | ? | 0 | i | -1
O=C(c1ccc(Br)s1)N1CCN(C/C=C/c2ccccc2)CC1 | 22315* | -1 | -8 | 0 | -2 | -4
Cc1ccc2c(c1)N(C(=O)CN1CCN(Cc3ccccc3F)S1(=O)=O)CCO2 | · | · | · | · | -5 | ·
Cc1cc(C(=O)Nc2nnc(C(F)(F)F)s2)cs1 | 4653 | -6 | -3 | -2 | -11 | -1
O=C(COc1ccc2c3c(c(=O)oc2c1)CCC3)c1ccc2c(c1)OCO2 | 5481 | 10 | -4 | 125* | -10 | 0
Cn1c(=O)c2c(nc(CN3CCC(Cc4ccccc4)CC3)n2CCN2CCOCC2)n(C)c1=O | 27251* | -3 | -3 | -2 | -14 | -2
O=C(C1CCCN(S(=O)(=O)c2ccccc2)C1)N1CCN(c2ccccc2)CC1 (configuration not stated) | 3835 | -2 | 8 | 5 | -8 | 4
Nc1nc(-c2ccccn2)nc2sccc12 | · | · | · | · | 126* | ·
Cc1ccc2c(c1)N(CCC(=O)N1CCC3(CC1)OCCO3)C(=O)C(C)O2 (configuration not stated) | 6156 | -10 | 1 | -7 | -15 | 1
O=[N+]([O-])c1ccc(N2CCCC2)cc1N1CCCCCC1 | · | · | · | · | 61* | ·
CCOC(=O)c1cc(C(=O)Nc2ccc(C)c(F)c2)nn1C | 21479* | -2 | -6 | -4 | -14 | -3
COc1ccc(CCNC(=O)CN2CC(c3nc(-c4ccsc4)no3)C2)cc1OC | · | · | · | · | 5 | ·
CN(Cc1ccccc1)C(=O)CSc1nnc(-c2ccco2)n1-c1ccccc1 | 19956* | -1 | 0 | 12 | 4 | -2
Cc1cc(C(=O)N2CCN(C(=O)c3cnn4ccccc34)CC2)c(C)o1 | · | · | · | · | 1 | ·
Cn1cc(S(=O)(=O)N2CCCN(C(=O)c3ccco3)CC2)cn1 | · | · | · | · | -23 | ·
COCCN(Cc1ccoc1)S(=O)(=O)c1ccc2c(c1)CCCC2 | · | · | · | · | -2 | ·
SMILES | Autofluor counter | Anthrax LF prot | BoNT F protease | MazF activator | SSB-PriA inh | BoNT-A LC inh2
CCOc1ccc(NC(=O)COc2ccccc2)c([N+](=O)[O-])c1 | 3468 | -3 | -6 | 14 | 7 | -1
O=S(=O)(c1ccc2oc3ccccc3c2c1)N1CCOCC1 | 16805* | -1 | -4 | -8 | -4 | 0
CSc1nnc(-c2cnccn2)n1C | 23864* | 0 | -5 | 14 | -12 | -1
CC(=O)c1nnn(-c2nc(N)nc(N(c3ccccc3)c3ccccc3)n2)c1C | 22006* | -2 | -1 | 2 | -5 | ?
N#Cc1ccc(-c2ccccc2)nc1SCC(=O)c1cccc(Cl)c1 | 5058 | 9 | -24 | -36 | -19 | 4
COc1ccc(NC(=O)c2ccccc2C)c(OC)c1 | 16437* | -2 | 2 | 1 | -14 | -1
O=C(Nc1nc(-c2ccccn2)cs1)c1cccc(S(=O)(=O)N2CCOCC2)c1 | 3693 | 1 | -3 | 5 | 81* | 2
O=C(CSc1nc2ccccc2o1)NCc1cnn2ccccc12 | · | · | · | · | -10 | ·
CC(c1cccs1)N(C(=O)Nc1ccccc1)C1CCCCC1 (configuration not stated) | 21824* | 0 | 3 | -6 | 3 | 1
COc1cccc(C2C(C(=O)OC(C)C)=C(C)Nc3ncnn32)c1 (configuration not stated) | 20726* | -10 | -5 | 0 | -12 | ?
CCc1nnc2sc(-c3ccc(NC(=O)c4ccco4)cc3)nn12 | 16661* | -1 | -3 | 1 | -16 | -2
CCSc1ccccc1C(=O)Nc1nnc(Cc2cccs2)o1 | · | · | · | · | 40* | ·
CCSc1ccccc1C(=O)NCCn1ccn2nccc12 | · | · | · | · | -10 | ·
O=C(Nc1nc(-c2ccccn2)cs1)c1cccc(F)c1 | · | · | · | · | 120* | ·
Cc1cc(CNC(=O)Cc2c(F)cccc2Cl)nn1C | 19997* | -3 | 2 | 1 | -1 | 0
Cc1cc(N(CN2CCCC2=O)C(=O)c2ccc(F)cc2)no1 | 20214* | -2 | 0 | 1 | -10 | 0
Cc1noc(-c2c(NC(=O)Cc3noc4ccccc34)sc3c2CCOC3)n1 | · | · | · | · | -8 | ·
CC(=O)N[C@@H](Cc1c[nH]c2ccccc12)C(=O)OCC(=O)Nc1ccc2c(c1)OCO2 | 4509 | -2 | -8 | 2 | 0 | 0
CN(C)c1ccc(-c2nnc3sc(-c4ccccn4)nn23)cc1 | · | · | · | · | 74* | ·
COc1ccccc1NC(=O)CSc1nc(N)cc(N)n1 | 21327* | 2 | 3 | 4 | -9 | 3
COc1cc(OC)cc(-c2noc(CSc3nc4ccsc4c(=O)n3Cc3ccccc3)n2)c1 | · | · | · | · | -1 | ·
O=C(Nc1nccs1)c1ccc(NC(=O)c2ccco2)cc1 | 17273* | -4 | -6 | 11 | -9 | -2
CCC(C)NCCCCOc1ccc(C)cc1[N+](=O)[O-] (configuration not stated) | 20177* | 0 | -1 | -2 | -4 | 0
O=C(N/N=C\c1c(O)ccc2ccccc12)c1ccc(S(=O)(=O)N2CCCCC2)cc1 | 3033 | 4 | -2 | -380 | · | 32*
Cc1ccc(N(C(=O)Cn2nnc(-c3ccc(F)cc3)n2)C(CC(C)C)C(=O)NCC2CCCO2)cc1 (configuration not stated) | 23138* | 0 | -4 | 2 | -5 | -1
SMILES | Autofluor counter | Anthrax LF prot | BoNT F protease | MazF activator | SSB-PriA inh | BoNT-A LC inh2
Cc1cccc(OCc2nnc(SCC(=O)N(C(C)C)C(C)C)n2Cc2ccco2)c1C | 16236* | 0 | 3 | -5 | -22 | 0
COC(=O)COc1ccc(S(=O)(=O)Nc2ccccc2SC)cc1 | 23132* | -2 | -6 | 9 | -2 | ?
O=C(CCl)c1ccc(O)c2ncccc12 | · | · | · | · | 121* | ·
O=C(NCCOc1ccc(F)cc1)C(=O)Nc1ccccc1Cl | · | · | · | · | -1 | ·
O=C(Nc1ccccn1)c1ccc2ccccc2c1O | 3050 | -24 | -10 | 0 | -11 | -2
COc1cc(CNn2nnnc2N)cc(Br)c1OCC(=O)NC(C)(C)C | 5781 | 3 | -8 | 4 | -16 | -1

Screening results: PubChem, several laboratories
